Measured values published in PubChem BioAssay (EPA / NIEHS).
Activity calls are given as the source filed them. How the source made its calls: active means hit-call score of the fitted dose curve at least 0.9, where 1 is the maximum; inactive means score below 0.9.

How the values were obtained:
[1] = ATG_GRE_CIS: Attagene CIS-FACTORIAL HepG2 Assay for human Glucocorticoid Response Elements (GRE) (AID 2282947); details: HepG2 GRE cis-reporter, Attagene multiplex mRNA; actives raise or lower the signal
Procedure, shortened: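 Fluorescence intensity of reporter-specific cDNA fragments, separated by capillary electrophoresis, provides the signal. Constructs carry cis-regulating promoters in transiently transfected HepG2 liver cells; 24 h incubation; fitting is bidirectional against DMSO.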

[2] = ATG_ISRE_CIS: Attagene CIS-FACTORIAL HepG2 Assay for human Interferon Regulatory Factor 1 (IRF1) binding to an Interferon-Stimulated Response Element (ISRE) (AID 2282948); details: HepG2 ISRE cis-reporter (Attagene), mRNA transcription readout; actives raise or lower the signal
Procedure, shortened: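 Endogenous transcription factor activity read as reporter transcript abundance via RT-PCR and capillary electrophoresis. HepG2 cells transiently transfected, 24 h chemical exposure. Gain or loss fitted against DMSO baseline.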

[3] = ATG_M_32_CIS: Attagene CIS-FACTORIAL HepG2 Assay for M32 Transcription Factor (Internal Marker) (AID 2282949); details: HepG2 Attagene cis-factorial M32 reporter, mRNA; actives raise or lower the signal;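 further: background control marker of the multiplexed CIS panel rather than a real target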
Procedure, shortened: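 HepG2 transfectants (cis-regulated reporter transcription units) dosed 24 h. Reporter mRNA by RT-PCR plus CE, analysed as gain or loss relative to DMSO.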

[4] = ATG_M_06_CIS: Attagene CIS-FACTORIAL HepG2 Assay for M06 Transcription Factor (Internal Marker) (AID 2282950); details: HepG2 Attagene CIS-FACTORIAL M06 internal marker reporter; actives raise or lower the signal
Procedure, shortened: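 Read-out is fluorescence of labelled reporter cDNA fragments resolved by capillary electrophoresis after RT-PCR. Cells: HepG2 carrying transfected cis-promoter reporter units, treated 24 h. Gain or loss of signal fitted relative to DMSO.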

[5] = biological target: Hypoxia-inducible factor 1-alpha (Homo sapiens) (UniProt Q16665); test: ATG_HIF1a_CIS: Attagene CIS-FACTORIAL HepG2 Assay for human Hypoxia Inducible Factor 1 (HIF1A) (AID 2282951); details: HepG2 Attagene cis-factorial HIF1a reporter transcription; actives raise or lower the signal
Procedure, shortened: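 HepG2 cells transiently transfected with multiplexed cis-promoter reporter units; reporter mRNA read 24 h after dosing by RT-PCR, 6-FAM primer-extension labelling, HpaI digestion and capillary electrophoresis. Bidirectional fit versus DMSO baseline.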

[6] = biological target: Hepatocyte nuclear factor 6 (Homo sapiens) (UniProt Q9UBC0); test: ATG_HNF6_CIS: Attagene CIS-FACTORIAL HepG2 Assay for human Hepatocyte Nuclear Factor 6 (HNF6) (AID 2282952); details: HepG2 Attagene cis-factorial HNF6 reporter transcription; actives raise or lower the signal
Procedure, shortened: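 Twenty-four-hour chemical treatment of reporter-transfected HepG2 cells precedes RNA isolation, DNase-treated reverse transcription and PCR of reporter sequences. Labelled fragments are sized by capillary electrophoresis and fitted bidirectionally versus DMSO.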

[7] = biological target: Heat shock factor protein 1 (Homo sapiens) (UniProt Q00613); test: ATG_HSE_CIS: Attagene CIS-FACTORIAL HepG2 Assay for human Heat Shock Transcription Factor 1 (HSE) (AID 2282953); details: HepG2 HSE cis-reporter, Attagene RNA transcription; actives raise or lower the signal
Procedure, shortened: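 HepG2, transient MRTU transfection, cis-promoter reporters (endogenous TF activity). 24 h compound. RNA → oligo(dT) RT → PCR → 6-FAM primer extension → HpaI cut → CE. Bidirectional fit vs DMSO.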

[8] = ATG_MRE_CIS: Attagene CIS-FACTORIAL HepG2 Assay for human Metal Responsive Element (MRE) (AID 2282954); details: HepG2 MRE cis-reporter transcription, Attagene multiplex; actives raise or lower the signal
Procedure, shortened: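 Measured here is mRNA induction from an MRE cis-element reporter in HepG2 after 24 h, quantified by fluorescence of labelled RT-PCR products on capillary electrophoresis; gain- and loss-of-signal fits use DMSO as baseline.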

[9] = ATG_PBREM_CIS: Attagene CIS-FACTORIAL HepG2 Assay for human Phenobarbital-responsive Enhancer Module (PBREM) (AID 2282955); details: HepG2 PBREM cis-reporter, Attagene multiplexed transcription; actives raise or lower the signal
Procedure, shortened: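 HepG2 cells transiently transfected with multiple cis-regulated reporter transcription units; endogenous factor activity at the PBREM element measured as reporter mRNA 24 h after dosing, via RT-PCR and capillary electrophoresis of fluorescent fragments; bidirectional fitting versus DMSO.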

Measured: AC50

Hypoxia-inducible factor 1-alpha (Homo sapiens), sequence (Q16665 whole entry, looked up): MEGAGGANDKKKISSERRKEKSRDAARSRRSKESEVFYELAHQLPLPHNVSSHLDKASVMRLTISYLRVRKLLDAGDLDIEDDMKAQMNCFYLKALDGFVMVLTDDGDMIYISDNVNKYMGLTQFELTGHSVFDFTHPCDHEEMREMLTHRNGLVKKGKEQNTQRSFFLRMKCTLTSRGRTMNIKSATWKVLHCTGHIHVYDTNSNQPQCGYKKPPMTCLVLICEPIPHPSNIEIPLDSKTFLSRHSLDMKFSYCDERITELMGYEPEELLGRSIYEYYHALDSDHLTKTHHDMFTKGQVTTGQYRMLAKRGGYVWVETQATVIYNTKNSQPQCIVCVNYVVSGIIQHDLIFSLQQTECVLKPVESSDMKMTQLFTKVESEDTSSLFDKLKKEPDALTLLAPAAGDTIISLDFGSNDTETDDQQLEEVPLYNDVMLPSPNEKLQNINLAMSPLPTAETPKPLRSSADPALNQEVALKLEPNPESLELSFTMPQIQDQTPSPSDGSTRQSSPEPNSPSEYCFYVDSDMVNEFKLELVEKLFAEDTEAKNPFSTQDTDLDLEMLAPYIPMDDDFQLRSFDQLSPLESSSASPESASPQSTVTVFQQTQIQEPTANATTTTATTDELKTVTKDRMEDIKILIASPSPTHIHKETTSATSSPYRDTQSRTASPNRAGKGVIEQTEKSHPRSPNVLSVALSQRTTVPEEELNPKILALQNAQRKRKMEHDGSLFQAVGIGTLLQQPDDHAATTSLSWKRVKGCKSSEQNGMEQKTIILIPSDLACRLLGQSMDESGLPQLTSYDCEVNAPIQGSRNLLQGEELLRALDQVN
Heat shock factor protein 1 (Homo sapiens), sequence (Q00613 whole entry, looked up): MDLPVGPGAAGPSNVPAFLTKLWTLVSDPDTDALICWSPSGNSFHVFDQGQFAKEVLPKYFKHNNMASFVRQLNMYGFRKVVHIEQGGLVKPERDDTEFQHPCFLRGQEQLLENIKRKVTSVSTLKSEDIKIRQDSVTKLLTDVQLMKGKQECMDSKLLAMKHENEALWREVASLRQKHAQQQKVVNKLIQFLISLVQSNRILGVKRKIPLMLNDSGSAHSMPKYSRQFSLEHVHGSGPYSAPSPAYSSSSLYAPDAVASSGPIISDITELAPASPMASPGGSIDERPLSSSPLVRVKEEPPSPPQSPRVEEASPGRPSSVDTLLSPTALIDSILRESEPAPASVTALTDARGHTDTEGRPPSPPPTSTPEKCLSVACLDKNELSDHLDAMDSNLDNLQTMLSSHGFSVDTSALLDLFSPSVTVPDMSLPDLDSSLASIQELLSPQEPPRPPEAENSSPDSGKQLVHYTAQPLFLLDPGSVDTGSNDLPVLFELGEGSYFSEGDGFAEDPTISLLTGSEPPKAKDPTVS
Hepatocyte nuclear factor 6 (Homo sapiens), sequence (Q9UBC0 whole entry, looked up, the tested form may be a part): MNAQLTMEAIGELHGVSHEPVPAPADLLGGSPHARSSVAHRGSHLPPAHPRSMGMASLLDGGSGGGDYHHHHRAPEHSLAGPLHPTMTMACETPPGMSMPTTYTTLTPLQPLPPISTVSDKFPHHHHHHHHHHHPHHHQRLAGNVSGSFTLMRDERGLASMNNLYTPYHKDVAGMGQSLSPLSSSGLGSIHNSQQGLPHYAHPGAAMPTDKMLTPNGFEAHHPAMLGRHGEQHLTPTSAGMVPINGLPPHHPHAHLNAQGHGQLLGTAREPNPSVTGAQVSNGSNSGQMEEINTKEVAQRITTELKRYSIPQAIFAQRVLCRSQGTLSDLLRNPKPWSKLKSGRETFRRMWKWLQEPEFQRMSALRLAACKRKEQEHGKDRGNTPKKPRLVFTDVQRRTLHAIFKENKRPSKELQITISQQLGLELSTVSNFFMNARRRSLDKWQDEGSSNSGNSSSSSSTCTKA

C=C1C2CCC(C2)C1(C)C (configuration not stated)
inactive: [1] | [2] | [3] | [4] | [5] | [6] | [7] | [8] | [9]

CNC(=S)NN
inactive: [1] | [2] | [3] | [4] | [5] | [6] | [8]

NC(=O)OCC(COC(N)=O)c1ccccc1
inactive: [1] | [2] | [3] | [4] | [6] | [7] | [8] | [9]

O=c1cc(-c2ccccc2)oc2ccccc12
active: [2] 127 µM | [7] 178 µM | [8] 124 µM | [9] 99.5 µM
inactive: [1] | [3] | [4] | [5]

CC(C)(C)c1ccc(N)cc1
inactive: [1] | [2] | [3] | [4] | [5] | [7] | [8] | [9]

CCCCCCCCCCCSCC(=O)O
inactive: [1] | [3] | [4] | [9]
active: [2] 74.1 µM | [5] 124 µM | [6] 100 µM | [7] 159 µM | [8] 106 µM

[Cl][In]([Cl])[Cl]
inactive: [1] | [2] | [3] | [4] | [5] | [6] | [8] | [9]

CC(C)CC(O)Cc1ccccc1 (configuration not stated)
inactive: [1] | [2] | [3] | [4] | [5] | [6] | [8]

CO[Si](OC)(OC)c1ccccc1
inactive: [1] | [2] | [3] | [4] | [5] | [7] | [8] | [9]

CC(=O)NS(=O)(=O)c1ccc(N)cc1
inactive: [1] | [2] | [3] | [4] | [6] | [7] | [8]

CCC(=O)Oc1ccc(/C(CC)=C(\CC)c2ccc(OC(=O)CC)cc2)cc1
active: [2] 16.9 µM | [7] 29.1 µM | [8] 30.6 µM
inactive: [1] | [3] | [4] | [6]

S=C(NC1CCCCC1)NC1CCCCC1
inactive: [1] | [2] | [3] | [4] | [5] | [7] | [8] | [9]

CCCCCC(C)O (configuration not stated)
inactive: [1] | [2] | [3] | [4] | [5] | [6] | [8] | [9]

C=CC(=O)OCCC(=O)O
inactive: [1] | [2] | [3] | [4] | [5] | [6] | [8] | [9]

c1c[nH]cn1
inactive: [1] | [2] | [3] | [4] | [5] | [7] | [8]

Nc1ncn([C@@H]2O[C@H](CO)[C@@H](O)[C@H]2O)c(=O)n1
active: [2] 10.8 µM
inactive: [1] | [3] | [4] | [6] | [7] | [8] | [9]

[Cl][Bi]([Cl])([c]1ccccc1)([c]1ccccc1)[c]1ccccc1
active: [2] 2.74 µM | [8] 6.46 µM
inactive: [1] | [3] | [4] | [5] | [6] | [9]

COCCOCCOCCOCCOC
inactive: [1] | [2] | [3] | [4] | [5] | [6] | [8]

O=C1CCCN1CCO
inactive: [1] | [2] | [3] | [4] | [5] | [7] | [8] | [9]

O=c1c2ccccc2oc2ccccc12
inactive: [1] | [2] | [3] | [4] | [5] | [6] | [8] | [9]

O=C1CCCCCCCCCCC(=O)OCCO1
inactive: [1] | [2] | [3] | [4] | [5] | [7] | [8] | [9]

CC(C)c1ccc(C=O)cc1
inactive: [1] | [2] | [3] | [4] | [5] | [6] | [8] | [9]

CC1(C)S[C@@H]2[C@H](NC(=O)COc3ccccc3)C(=O)N2[C@H]1C(=O)O
inactive: [1] | [2] | [3] | [4] | [6] | [8]

COc1ccc(-c2coc3cc(O)ccc3c2=O)cc1
inactive: [1] | [3] | [4] | [5] | [6] | [8]

OC1CCCC1
inactive: [1] | [2] | [3] | [5] | [6] | [7] | [8] | [9]

COc1c2ccoc2cc2oc(=O)ccc12
inactive: [1] | [3] | [4] | [5] | [6] | [7] | [8] | [9]

CCCCCCOc1cc(C)c(O)c(C)c1C
inactive: [1] | [3] | [4] | [5] | [6] | [7]
active: [8] 18.2 µM | [9] 11.1 µM

CCOC(=O)N1CCC(=C2c3ccc(Cl)cc3CCc3cccnc32)CC1
active: [2] 7.19 µM | [5] 7.91 µM | [8] 10.7 µM | [9] 0.933 µM
inactive: [1] | [3] | [7]

CCCCCCCC/C=C\CCCCCCCC(=O)OCCO
inactive: [1] | [3] | [4] | [5] | [6] | [7] | [8]

CC(C)CCCCCOC(=O)CCS
inactive: [1] | [3] | [4] | [5] | [6] | [7] | [8] | [9]

[Cl][Nd]([Cl])[Cl]
inactive: [1] | [3] | [4] | [5] | [7] | [8] | [9]
